# Results published in PubChem BioAssay (NCI).
# The panel holds about 79,000 compounds, 15% with a hit somewhere; the sample as a whole holds those more often. Values without a mark were called inactive. The source made the active and inactive calls. Rule as the data show it: active = growth inhibition above about 70%; inactive = the rest.
# Tests used:
# [1] = NCI Yeast Anticancer Drug Screen. Data for the rad50 strain (AID 155);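 also: 0% = growth of vehicle-only cultures of the same strain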; conditions: S. cerevisiae rad50 strain growth inhibition; at 50.0 µM; hits give high values
# Summary of the method: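 DNA repair mutant yeast, compound exposure, growth read-out; inhibition is taken relative to vehicle.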
# [2] = NCI Yeast Anticancer Drug Screen. Data for the mec2-1 strain (AID 157); conditions: S. cerevisiae mec2-1 strain, at 50.0 µM, hits give high values
# Summary of the method: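 Test agents were screened against the mec2-1 yeast strain, with defined DNA repair or cell cycle alteration. Growth was scored as inhibition against vehicle-only controls.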
# [3] = NCI Yeast Anticancer Drug Screen. Data for the sgs1 mgt1 strain (AID 161);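 also: 0% = growth of cultures given vehicle only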; conditions: S. cerevisiae sgs1 mgt1 strain, at 50.0 µM, hits give high values
# Summary of the method: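 Mutant yeast exposed to compound; growth scored against vehicle-only wells.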
# [4] = NCI Yeast Anticancer Drug Screen. Data for the cln2 rad14 strain (AID 165);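 also: 0% = growth equal to vehicle treated cultures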; conditions: S. cerevisiae cln2 rad14 strain, at 50.0 µM, hits give high values
# Summary of the method: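 Growth of compound-exposed yeast (cln2 rad14 genotype) measured and expressed as inhibition relative to vehicle.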
# [5] = NCI Yeast Anticancer Drug Screen. Data for the bub3 strain (AID 167); conditions: S. cerevisiae bub3 mutant strain, at 50.0 µM, hits give high values
# Summary of the method: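 In this screen, a yeast mutant lacking normal mitotic checkpoint function is challenged with compound. Relative growth versus vehicle gives the inhibition value.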
# [6] = NCI Yeast Anticancer Drug Screen. Data for the mlh1 rad18 strain (AID 175); conditions: S. cerevisiae mlh1 rad18 strain growth inhibition; at 50.0 µM; hits give high values
# Summary of the method: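 In this whole-cell yeast screen, a strain with altered DNA damage repair is challenged with compound, and its growth is measured against matched vehicle-treated controls.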
SMILES,growth inhibition [1],growth inhibition [2],growth inhibition [3],growth inhibition [4],growth inhibition [5],growth inhibition [6]
CN(C)C(=O)Oc1ccc(Cl)cc1Cl,9.2%,18.1%,-5.8%,-7.3%,-9.35%,32.6%
CCCCCCCCCCCCCCCC(=O)[O][Hg][c]1ccccc1,97.6% (active),96.7% (active),99% (active),98.1% (active),99.2% (active),98.8% (active)
CCC(=O)c1ccc(OC)c(OC)c1,7%,-1.3%,-0.15%,-2.85%,15.7%,1.75%
CCCCCCCC(=O)O.[Sn],-2.25%,-7.35%,-9.6%,-45.9%,12.1%,-19%
Cc1ccc(S(=O)(=O)N/N=C(\CCN2CCCC2)CC(c2ccccc2)c2c(O)c3ccccc3oc2=O)cc1 (stereo unspecified),14.6%,9.1%,20.8%,21.8%,9.95%,17.6%
N.N.N.N.N.O=C([O-])C(=O)[O-].[Co+3].[O-][Cl+3]([O-])([O-])O.[O-][Cl+3]([O-])([O-])[O-],-12.3%,11.8%,-22.9%,6.2%,0.8%,-12.7%
Cc1cc(C(C)(C)C)ccc1O,27.4%,-4.1%,8.95%,4.6%,28.2%,22%
Nc1nc(CC(N)C(=O)O)c[se]1 (stereo unspecified),56.8%,28.4%,21.1%,5.35%,21.3%,11%
O=NN(CCCl)C(=O)O,5.55%,-9.05%,-5.25%,-42.8%,10.9%,11.9%
c1ccc([Se+](c2ccccc2)c2ccccc2)cc1,16.8%,-46.5%,1.75%,-10.1%,-1.55%,17.9%
CC1OC(OC2C(O)C(O)C(O)C(O)C2O)C(N)CC1N=C(N)C(=O)O (stereo unspecified),12.5%,3.6%,-18.1%,-34.5%,-0.35%,23.6%
CCOC(=O)N(NC(=O)c1ccc(N(CCCl)CCCl)cc1)C(C)=O,6.2%,8.95%,3.15%,-15.5%,5.65%,30.9%
CCOP(=O)(O)CP(=O)(O)OCC.CCOP(=O)(O)CP(=O)(O)OCC.[Cr],-61.8%,-11.4%,-32.2%,-40.5%,2.7%,-27.2%
COC(=O)COC1CC[CH-]CC1.[Cl-].[Cl-].[Cl-].[Cl-].[Cl-].[Sb+5].c1ccncc1,20.8%,7.8%,18.7%,17.6%,4.75%,12.8%
[Cu].[NH2-].[NH2-].[NH2-].[NH2-],-21.8%,-15.8%,-23.1%,-64.8%,-4.05%,-23.6%
Clc1ccc([C@H]2N[C@@H]2c2ccccn2)cc1,11.2%,16.1%,13.7%,-8.45%,9.15%,-5.55%
CCC(=O)OC1(c2ccccc2)CCN(CCC(=O)c2ccccc2)CC1C (stereo unspecified),48.6%,36.6%,47.8%,38.6%,27.1%,37.3%
CS(=O)(=O)NC(=O)CBr,-26.1%,-23.6%,-12.8%,14.6%,-29.4%,-21.1%
Cc1cc(C)c(CCl)cc1CCl,16.2%,-5.75%,26.4%,-7%,-7.15%,27.8%
C[N+](C)(Cc1ccc([N+](=O)[O-])cc1)c1ccc(N(CCCl)CCCl)cc1,-4%,-24.3%,-33%,-15.4%,-21.8%,10.8%
COC(=O)C(CCC(=O)O)NC(=O)OCc1ccccc1 (stereo unspecified),40.5%,-1.35%,17.6%,-7.7%,4.55%,19.5%
